ABCB6 inh MLPCN – human ABCB6 transporter inhibition; K562-ABCB6 porphyrin accumulation, flow cytometry, 1 h; active compounds read low; fluorescence ratio to DMSO, % at 10 µM; 0.19% of 360,000 active; AID 602162;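 active = fluorescence ratio to DMSO below 75%, the collection mean minus 3 SD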;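 also: signal is porphyrin accumulated inside mitochondria; 100% equals median channel fluorescence of DMSO control wells; lower ratio means ABCB6 inhibition with less porphyrin fluorescence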
NRP1-CendR mod – alters CendR peptide binding to human NRP-1. FAM-RPARPAR peptide binding to NRP-1, fluorescence polarization. O14786. AID 602438. inhibition, % at 25 µM. 0.85% of 360,000 active;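 active = inhibition or corrected inhibition above about 18%, plus a signal ratio from 0.5 to 1.5, limit read from the data, passing the limit was not always enough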
Target sequence (O14786 whole entry, looked up): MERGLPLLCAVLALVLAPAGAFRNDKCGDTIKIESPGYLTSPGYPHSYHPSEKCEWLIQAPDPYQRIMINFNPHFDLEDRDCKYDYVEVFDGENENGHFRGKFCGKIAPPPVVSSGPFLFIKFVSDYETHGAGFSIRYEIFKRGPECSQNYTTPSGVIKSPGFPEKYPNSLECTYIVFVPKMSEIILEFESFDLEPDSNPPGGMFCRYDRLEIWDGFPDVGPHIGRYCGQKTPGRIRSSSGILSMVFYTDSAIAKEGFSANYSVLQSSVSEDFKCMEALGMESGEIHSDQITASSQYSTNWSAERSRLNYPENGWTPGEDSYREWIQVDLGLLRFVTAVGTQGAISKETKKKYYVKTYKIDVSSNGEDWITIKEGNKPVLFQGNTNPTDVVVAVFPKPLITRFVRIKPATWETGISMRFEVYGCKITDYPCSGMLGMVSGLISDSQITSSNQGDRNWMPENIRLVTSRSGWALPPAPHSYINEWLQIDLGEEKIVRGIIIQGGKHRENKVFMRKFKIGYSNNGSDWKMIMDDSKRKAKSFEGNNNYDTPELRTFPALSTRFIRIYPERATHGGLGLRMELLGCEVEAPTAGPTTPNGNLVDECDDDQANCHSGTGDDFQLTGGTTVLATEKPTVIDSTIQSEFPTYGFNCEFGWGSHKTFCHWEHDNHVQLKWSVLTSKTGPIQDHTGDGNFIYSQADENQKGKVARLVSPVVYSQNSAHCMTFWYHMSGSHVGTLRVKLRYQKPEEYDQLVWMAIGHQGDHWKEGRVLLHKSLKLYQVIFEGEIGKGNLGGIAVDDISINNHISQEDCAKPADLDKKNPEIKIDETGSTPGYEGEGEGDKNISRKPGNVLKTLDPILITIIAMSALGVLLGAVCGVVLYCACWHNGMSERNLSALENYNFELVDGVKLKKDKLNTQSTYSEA
ARNT TACC3 PPI – disrupts binding between human ARNT and TACC3; Q9Y6A5; AlphaScreen His-ARNT PAS-B/GST-TACC3 binding, luminescence; TACC3 fragment carries E629A point mutation; inhibition, % at 9.99 µM; 0.66% of 390,000 active;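 active = mean inhibition of replicates at least 50% and at least half of replicates each reaching 50%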;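 also: 0% = complete ARNT plus TACC3 wells and 100% = ARNT alone without TACC3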
INS-1E GSIS act – GLuc luminescence reporter in INS-1E cells, primary screen for activators of glucose-dependent secretion of insulin; INS-1E GLuc reporter insulin secretion, 2-3 h; activation, % at 16.6 µM; 0.61% of 370,000 active;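 active = lowest replicate activation of at least 40%, so every replicate reaches that level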;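 also: 0% = median of neutral control wells and 100% = median of IBMX positive control wells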
iPSC survival up – hiPSC single-cell survival enhancement; ATPlite luminescence; 100% = ROCK inhibitor wells, 0% = DMSO; survival enhancement, % at 20 µM; 0.044% of 360,000 active; AID 602274; in the data active = survival enhancement above about 18%;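 also: cells exposed to compounds for 16 hours before the ATP read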
ABCB6 blocker 1 – human ABCB6 transporter inhibition. shares compounds with ABCB6 inh MLPCN. K562-ABCB6 porphyrin accumulation, flow cytometry, 1 h; active compounds read low. ratio response (% of DMSO), % at 10 µM. 700 tested, under 10 active. AID 602430;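 active = repeat-averaged ratio response below 75% of DMSO, the collection mean minus 3 SD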;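 also: median porphyrin fluorescence at 575 nm with 488 nm excitation from mitochondria; lower ratio means less porphyrin signal so ABCB6 inhibition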
* hit, by the source's call; . = no result shown. Hits are enriched below; roughly 1.8% of the tested compounds scored in any of these assays.

SMILES | ABCB6 inh MLPCN | NRP1-CendR mod | ARNT TACC3 PPI | INS-1E GSIS act | iPSC survival up | ABCB6 blocker 1
Cc1cccc(S(=O)(=O)N2CCCCN3[C@H](CO)[C@@H](c4ccc(-c5ccccc5)cc4)[C@@H]3C2)c1 | . | . | -0.2 | . | . | .
COC(=O)COc1ccc(S(=O)(=O)N2CCN(c3ccc(F)cc3)CC2)cc1 | 100.0 | -9.7 | 4.4 | -9.4 | -1.0 | .
CC(=O)OCCCNc1cc(Sc2nc3ccccc3s2)c2nonc2c1[N+](=O)[O-] | 101.0 | -1.2 | 24.2 | . | 1.5 | .
Cc1cc2nc3c(=O)[nH]c(=S)[nH]c3nc2cc1NC(=O)C(F)(F)F | 152.0 | 49.1 | 70.3* | 20.1 | -0.2 | .
CC(=O)Nc1ccc(Oc2ncccn2)cc1 | . | -1.4 | -1.6 | . | . | .
CC(=O)N1CC2(C1)[C@H](c1ccc(-c3cccc(F)c3)cc1)[C@H](CO)N2CC1CC1 | . | . | . | 1.4 | . | .
CCOCCn1c(N2CCN(c3ccc(OC)cc3)CC2)nc2c1c(=O)[nH]c(=O)n2C | 72.0* | 2.9 | 3.6 | 3.8 | 3.0 | 99.0
CCc1ccc(N2CC(C(=O)N/N=C/c3cc([N+](=O)[O-])ccc3O)CC2=O)cc1 (stereo not given) | 94.0 | 0.9 | . | -3.4 | 0.1 | .
C[C@@H]1CCCCO[C@H](CN(C)C)[C@@H](C)CN([C@@H](C)CO)C(=O)c2cc(NC(=O)NC3CCCCC3)ccc2O1 | . | . | . | 6.6 | . | .
COc1ccc(NC(=O)COC(=O)CCCC2=NS(=O)(=O)c3ccccc3N2)cc1 | 102.0 | -3.9 | -5.0 | 0.7 | 0.3 | 100.0
CC1(C(=O)NS(=O)(=O)c2cccc(F)c2)CCN1C(=O)Cc1ccccc1Cl (stereo not given) | 95.0 | 2.3 | . | . | 0.8 | 98.0
CNC[C@H]1Oc2ccc(NC(=O)NC3CCCCC3)cc2CC(=O)N([C@@H](C)CO)C[C@@H]1C | . | . | . | 11.6 | . | .
Cc1noc(C)c1S(=O)(=O)N1CCC(C(=O)O)CC1 | 100.0 | -4.0 | . | 6.1 | -2.4 | 99.0
O=C(CCCCCNc1nc(=S)[nH]c2ccccc12)N1CCN(c2ccccn2)CC1 | 74.0* | -5.0 | 0.3 | . | -0.5 | 100.0
CCc1cc(=O)oc2c(C)c(OCC(=O)N3CCCc4ccccc43)ccc12 | 74.0* | -3.8 | -0.8 | . | 6.3 | 99.0
COCCNC(=O)c1cc2nc(-c3ccccc3)cc(C)n2n1 | 68.0* | -23.1 | -2.9 | 20.3 | -0.8 | 99.0
O=C1N[C@@H](Cc2ccccc2)C(=O)N1CCN1CCOCC1 | 48.0* | 5.7 | 4.8 | 4.9 | -1.8 | 97.0
CCOC(=O)c1ccc(S(=O)(=O)Nc2cc(C(C)(C)C)no2)cc1 | 66.0* | -13.6 | -0.8 | . | -2.0 | 99.0
Cc1onc(-c2ccccc2Cl)c1C(=O)NCC1CCCO1 (stereo not given) | 74.0* | -33.5 | 1.9 | 20.3 | 3.3 | 101.0
O=C([C@@H]1[C@@H](CO)[C@@H]2Cn3c(cccc3=O)[C@@H]2N1CC1CCCCC1)N1CCOCC1 | . | . | . | 4.4 | . | .
CC(C)CC(=O)OCC(=O)Nc1ccccc1Sc1ccccc1 | 74.0* | 9.5 | . | -0.5 | -0.2 | 99.0
CCNC(=O)[C@H]1[C@H](CO)[C@H]2Cn3c(ccc(-c4ccccc4F)c3=O)[C@@H]1N2CC1CC1 | . | . | 15.4 | 6.6 | . | .
Cc1cc(C)c(C(=O)COC(=O)c2ccc([N+](=O)[O-])o2)cc1C | 103.0 | 1.4 | -0.2 | -15.1 | 0.9 | .
CCCC(=O)Nc1ccc2c(c1)C(=O)N(C)[C@H]1CC[C@H](CC(=O)Nc3ccccc3F)O[C@@H]1CO2 | . | . | -6.1 | 2.3 | . | .
O=C(CN1c2cccc3cccc(c23)S1(=O)=O)NCc1ccccc1Cl | 74.0* | 2.6 | . | -4.1 | -4.4 | 103.0
SMILES | ABCB6 inh MLPCN | NRP1-CendR mod | ARNT TACC3 PPI | INS-1E GSIS act | iPSC survival up | ABCB6 blocker 1
C[C@H](CO)N1C[C@H](C)[C@@H](CN(C)C(=O)c2ccccc2)OCCCC[C@H](C)Oc2ccc(NC(=O)NC3CCCCC3)cc2C1=O | . | . | -6.0 | -26.8 | . | .
Cc1cc(NC(=O)CSc2nc3sc4c(c3c(=O)n2C)CCCC4)no1 | 94.0 | 0.2 | 0.7 | 152.3* | -1.5 | .
CCCN(C)C[C@@H]1Oc2cc(C#CC(C)(C)O)ccc2S(=O)(=O)N([C@@H](C)CO)C[C@@H]1C | . | . | -2.1 | 9.3 | . | .
COc1ccc(NC(=O)N(C)C[C@H]2Oc3ccc(NS(=O)(=O)c4cn(C)cn4)cc3C(=O)N([C@@H](C)CO)C[C@@H]2C)cc1 | . | . | -4.8 | 13.4 | . | .
CN(C)S(=O)(=O)n1cc(/C=C(\NC(=O)c2ccccc2)C(=O)NCCCN2CCOCC2)c2ccccc21 | 102.0 | -5.2 | -5.1 | -11.3 | -0.1 | .
CCN(CC)CCNc1nc2c(c(=O)n(C)c(=O)n2C)n1C/C=C(/C)Cl | 73.0* | 3.4 | 1.0 | . | 0.9 | 100.0
COc1ccc(/C=C2/SC(=O)N(NS(=O)(=O)c3ccccc3)C2=S)cc1OC | 104.0 | -84.2 | 5.7 | 48.7* | 1.1 | .
CC(O)c1cccc(NC2=CC(=O)CC(C)(C)C2)c1 (stereo not given) | 64.0* | -2.7 | -11.8 | 27.6 | -0.5 | 100.0
COCC(=O)N1CC2(C1)[C@H](c1ccc(-c3ccc(F)cc3)cc1)[C@@H](CO)N2C(C)=O | . | . | . | -13.3 | . | .
COc1cccc(N2CCN(C(=O)CCCCCNc3nc(=S)[nH]c4ccccc34)CC2)c1 | 102.0 | 5.7 | -9.1 | -17.0 | 0.0 | .
CCCCN(C(=O)c1ccc(C)c(S(=O)(=O)N2CCOCC2)c1)c1c(N)n(CC(C)C)c(=O)[nH]c1=O | 90.0 | 4.6 | -7.8 | 12.8 | -0.4 | .
COc1ccc(C2=Nn3c(nnc3-c3ccccc3C(F)(F)F)SC2)cc1OC1CCOC1 (stereo not given) | 101.0 | 0.7 | . | 74.9* | 0.4 | .
Cc1ccc(S(=O)(=O)N2C[C@H](O)COC[C@H]3O[C@H](CC(=O)NCCN4CCCCC4)CC[C@@H]32)cc1 | . | . | 3.0 | 24.5 | . | .
CCCC1CC(CSC(=N)N)OC1=O (stereo not given) | 89.0 | 27.2* | -9.4 | . | 1.7 | .
CCN1C(=O)N/C(=C/c2ccc(C)o2)C1=O | 84.0 | -6.0 | -2.2 | -21.0 | 0.2 | .
CCOC(=O)c1ccc(NC(=O)CSc2nnc(CNC(=O)c3ccco3)o2)cc1 | 14.0* | 3.1 | -1.9 | 19.9 | 0.5 | 98.0
Cc1ccc(OCC(=O)Nc2nc(-c3ccccn3)cs2)c(C)c1 | 99.0 | -14.6 | 11.4 | -3.8 | 0.2 | .
O=C(Oc1ccc(N(Cc2cccs2)C2=NS(=O)(=O)c3ccccc32)cc1)c1ccccc1 | 66.0* | 11.7 | -1.2 | . | 0.8 | 100.0
C[C@H](CO)N1C[C@H](C)[C@H](CN(C)C(=O)Nc2ccc(F)cc2)Oc2ccc(NC(=O)Cn3cnnn3)cc2CC1=O | . | . | . | 7.1 | . | .
CCOC(=O)C1CCN(Cc2ccc(F)c(Br)c2)CC1 | 69.0* | -6.3 | -6.5 | . | -1.7 | 99.0
COc1ccccc1CNc1ccc(CNc2ncn[nH]2)cc1 | 88.0 | -2.7 | -2.4 | 8.2 | 3.4 | .
